Measurements reported in PubChem BioAssay AID1159580 (chemical genetic matrix, 2015).
Values joined by “and” are separate entries in the source; they are usually repeats but may differ in a detail not shown here. Equal entries are not always repeated. In all, about 5,500 compounds went through this assay and about 2,000 (36%) were called active. Not shown: some 18% with an inconclusive outcome. Cut-off read from the data, not from the text of the source: active = normalized growth mostly below about 0.91 (no sharp cut-off); inconclusive = no clear call, values can overlap the other calls; inactive = mostly above about 0.92. This is one part of the list.

Experiment: chemical genetic growth profiling, strain panel (AID 1159580);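 note: tested at 20 µM; growth read once vehicle control cultures reached saturation at 30 °C; 1 = growth at the plate median or of vehicle wells; lower values mean less growth of the strain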
Settings: growth OD

Measured: normalized growth

CC(=O)Nc1ccc(S(=O)(=O)Nc2ccc([N+](=O)[O-])cc2)cc1
inactive: S. cerevisiae deletion strains, locus YAL013W, strain DEP1, active compounds read low 1.01 | S. cerevisiae deletion strains, locus YBR021W, strain FUR4, active compounds read low 0.97 | S. cerevisiae deletion strains, locus YBR229C, strain ROT2, active compounds read low 1.01 | S. cerevisiae deletion strains, locus YCL029C, strain bik1, active compounds read low 1.01 | S. cerevisiae deletion strains, locus YDL035C, strain GPR1, active compounds read low 1.01 | S. cerevisiae deletion strains, locus YDL074C, strain BRE1, active compounds read low 0.986 | S. cerevisiae deletion strains, locus YDL101C, strain DUN1, active compounds read low 1 | S. cerevisiae deletion strains, locus YDL134C, strain PPH21, active compounds read low 1 | S. cerevisiae deletion strains, locus YDL185W, strain tfp1, active compounds read low 0.999 | S. cerevisiae deletion strains, locus YDL192W, strain arf1, active compounds read low 1.01 | S. cerevisiae deletion strains, locus YDR101C, strain arx1, active compounds read low 0.99 | S. cerevisiae deletion strains, locus YDR150W, strain NUM1, active compounds read low 1.02 | S. cerevisiae deletion strains, locus YDR162C, strain NBP2, active compounds read low 1.01 | S. cerevisiae deletion strains, locus YDR318W, strain mcm21, active compounds read low 0.991 | S. cerevisiae deletion strains, locus YDR388W, active compounds read low 0.999 | S. cerevisiae deletion strains, locus YDR502C, strain sam2, active compounds read low 1 | S. cerevisiae deletion strains, locus YEL061C, strain CIN8, active compounds read low 1.01 | S. cerevisiae deletion strains, locus YER110C, active compounds read low 0.997 | S. cerevisiae deletion strains, locus YER155C, strain BEM2, active compounds read low 1 | S. cerevisiae deletion strains, locus YER167W, strain BCK2, active compounds read low 1.01 | S. cerevisiae deletion strains, locus YGL078C, strain dbp3, active compounds read low 1 | S. cerevisiae deletion strains, locus YGL086W, strain mad1, active compounds read low 1 | S. cerevisiae deletion strains, locus YGL248W, strain PDE1, active compounds read low 1 | S. cerevisiae deletion strains, locus YGR078C, strain PAC10, active compounds read low 0.995 | S. cerevisiae deletion strains, locus YGR135W, strain pre9, active compounds read low 0.996 | S. cerevisiae deletion strains, locus YGR229C, strain SMI1, active compounds read low 1.01 | S. cerevisiae deletion strains, locus YGR252W, strain gcn5, active compounds read low 0.955 | S. cerevisiae deletion strains, locus YHR030C, strain SLT2, active compounds read low 1.01 and 1 | S. cerevisiae deletion strains, locus YHR079C, strain IRE1 (second series), active compounds read low 0.997 | S. cerevisiae deletion strains, locus YHR079C, strain IRE1, active compounds read low 0.984 | S. cerevisiae deletion strains, locus YHR094C, strain hxt1, active compounds read low 1 | S. cerevisiae deletion strains, locus YHR129C, strain ARP1, active compounds read low 1 | S. cerevisiae deletion strains, locus YHR200W, strain rpn10, active compounds read low 0.992 | S. cerevisiae deletion strains, locus YIL066C, strain RNR3, active compounds read low 1.02 | S. cerevisiae deletion strains, locus YIL073C, strain SPO22, active compounds read low 1.05 | S. cerevisiae deletion strains, locus YIL125W, strain kgd1, active compounds read low 0.996 | S. cerevisiae deletion strains, locus YIR030C, strain dcg1, active compounds read low 1.01 | S. cerevisiae deletion strains, locus YJL095W, strain BCK1, active compounds read low 0.994 and 0.998 | S. cerevisiae deletion strains, locus YJL134W, strain LCB3, active compounds read low 1.01 | S. cerevisiae deletion strains, locus YJL168C, strain set2, active compounds read low 0.989 | S. cerevisiae deletion strains, locus YJL187C, strain SWE1 (second series), active compounds read low 1.01 | S. cerevisiae deletion strains, locus YJR043C, strain POL32, active compounds read low 0.995 | S. cerevisiae deletion strains, locus YJR066W, strain TOR1, active compounds read low 0.93 | S. cerevisiae deletion strains, locus YJR075W, strain HOC1, active compounds read low 1.01 | S. cerevisiae deletion strains, locus YKL009W, strain mrt4, active compounds read low 1.09 | S. cerevisiae deletion strains, locus YKL068W, active compounds read low 1 | S. cerevisiae deletion strains, locus YKL085W, strain MDH1 (second series), active compounds read low 1.01 | S. cerevisiae deletion strains, locus YKL085W, strain MDH1, active compounds read low 1.01 | S. cerevisiae deletion strains, locus YKL190W, strain CNB1, active compounds read low 1.01 | S. cerevisiae deletion strains, locus YKR001C, strain vps1, active compounds read low 1.01 | S. cerevisiae deletion strains, locus YLR039C, strain RIC1, active compounds read low 1.04 | S. cerevisiae deletion strains, locus YLR058C, strain SHM2, active compounds read low 1.01 | S. cerevisiae deletion strains, locus YLR102C, strain apc9, active compounds read low 0.994 | S. cerevisiae deletion strains, locus YLR113W, strain HOG1, active compounds read low 0.969 | S. cerevisiae deletion strains, locus YLR262C, strain YPT6, active compounds read low 1.04 | S. cerevisiae deletion strains, locus YLR268W, strain sec22, active compounds read low 0.993 | S. cerevisiae deletion strains, locus YLR330W, strain CHS5, active compounds read low 1.01 | S. cerevisiae deletion strains, locus YLR342W, strain FKS1 (second series), active compounds read low 0.995 | S. cerevisiae deletion strains, locus YLR371W, strain rom2, active compounds read low 0.994 | S. cerevisiae deletion strains, locus YLR418C, strain cdc73, active compounds read low 0.949 | S. cerevisiae deletion strains, locus YML016C, strain PPZ1, active compounds read low 1.01 | S. cerevisiae deletion strains, locus YML032C, strain rad52, active compounds read low 0.987 | S. cerevisiae deletion strains, locus YML124C, strain tub3, active compounds read low 1 | S. cerevisiae deletion strains, locus YMR078C, strain ctf18, active compounds read low 0.993 | S. cerevisiae deletion strains, locus YMR223W, strain ubp8, active compounds read low 1 | S. cerevisiae deletion strains, locus YMR263W, strain SAP30, active compounds read low 1.01 | S. cerevisiae deletion strains, locus YMR307W, strain GAS1, active compounds read low 0.989 | S. cerevisiae deletion strains, locus YNL067W, strain RPL9B, active compounds read low 1.01 | S. cerevisiae deletion strains, locus YNL128W, strain TEP1, active compounds read low 1.01 | S. cerevisiae deletion strains, locus YNL153C, strain GIM3, active compounds read low 0.995 | S. cerevisiae deletion strains, locus YNL183C, strain NPR1, active compounds read low 0.941 | S. cerevisiae deletion strains, locus YNL233W, strain BNI4, active compounds read low 1 | S. cerevisiae deletion strains, locus YNL250W, strain rad50, active compounds read low 0.996 | S. cerevisiae deletion strains, locus YNL271C, strain bni1, active compounds read low 1 | S. cerevisiae deletion strains, locus YNL298W, strain CLA4, active compounds read low 1 | S. cerevisiae deletion strains, locus YNL307C, strain MCK1, active compounds read low 1 | S. cerevisiae deletion strains, locus YNL322C, strain KRE1, active compounds read low 1 | S. cerevisiae deletion strains, locus YNR052C, strain pop2, active compounds read low 1 | S. cerevisiae deletion strains, locus YOL006C, strain TOP1, active compounds read low 0.975 | S. cerevisiae deletion strains, locus YOL012C, strain htz1 1.05 | S. cerevisiae deletion strains, locus YOL147C, strain pex11, active compounds read low 0.996 | S. cerevisiae deletion strains, locus YOR061W, strain CKA2, active compounds read low 1.01 | S. cerevisiae deletion strains, locus YOR069W, strain VPS5, active compounds read low 1 | S. cerevisiae deletion strains, locus YOR136W, strain idh2, active compounds read low 0.998 | S. cerevisiae deletion strains, locus YOR144C, strain elg1, active compounds read low 0.997 | S. cerevisiae deletion strains, locus YOR184W, strain ser1, active compounds read low 1 | S. cerevisiae deletion strains, locus YOR231W, strain MKK1, active compounds read low 0.989 | S. cerevisiae deletion strains, locus YOR316C, strain cot1, active compounds read low 1 | S. cerevisiae deletion strains, locus YPL055C, strain LGE1, active compounds read low 1.03 | S. cerevisiae deletion strains, locus YPL241C, strain CIN2, active compounds read low 1.01 | S. cerevisiae deletion strains, locus YPL256C, strain CLN2, active compounds read low 0.989 | S. cerevisiae deletion strains, locus YPR119W, strain clb2, active compounds read low 0.998 | S. cerevisiae deletion strains, locus YPR141C, strain kar3, active compounds read low 1 | S. cerevisiae deletion strains, locus YPR163C, strain tif3, active compounds read low 1.01 | S. cerevisiae deletion strains, locus YPR167C, strain met16, active compounds read low 0.992 | S. cerevisiae deletion strains, strain wtn01, active compounds read low 0.988 | S. cerevisiae strains, strain wild type, active compounds read low 1.01
